{"source": "PubChem BioAssay AID588342", "about": "(National Center for Advancing Translational Sciences (NCATS), 2011)", "note": "Out of some 360,000 compounds screened, about 25,000 (6.9%) were called active. Where a call stands in place of a potency, no number is given. Roughly 9% stayed inconclusive and do not appear here. This is one part of a sample in which actives are shown more often than they occur. The call rests on the fitted dose curve; in most records, active means well fitted inhibition curve with a large enough effect; inconclusive means small, poorly fitted or top-dose-only effect; inactive means flat fitted curve, though single readings scatter. Potency means the concentration at half of the fitted maximal effect.", "data": [{"biological_target": "Luciferin 4-monooxygenase (Photinus pyralis) (UniProt P08659)", "sequence (P08659 whole entry, looked up)": "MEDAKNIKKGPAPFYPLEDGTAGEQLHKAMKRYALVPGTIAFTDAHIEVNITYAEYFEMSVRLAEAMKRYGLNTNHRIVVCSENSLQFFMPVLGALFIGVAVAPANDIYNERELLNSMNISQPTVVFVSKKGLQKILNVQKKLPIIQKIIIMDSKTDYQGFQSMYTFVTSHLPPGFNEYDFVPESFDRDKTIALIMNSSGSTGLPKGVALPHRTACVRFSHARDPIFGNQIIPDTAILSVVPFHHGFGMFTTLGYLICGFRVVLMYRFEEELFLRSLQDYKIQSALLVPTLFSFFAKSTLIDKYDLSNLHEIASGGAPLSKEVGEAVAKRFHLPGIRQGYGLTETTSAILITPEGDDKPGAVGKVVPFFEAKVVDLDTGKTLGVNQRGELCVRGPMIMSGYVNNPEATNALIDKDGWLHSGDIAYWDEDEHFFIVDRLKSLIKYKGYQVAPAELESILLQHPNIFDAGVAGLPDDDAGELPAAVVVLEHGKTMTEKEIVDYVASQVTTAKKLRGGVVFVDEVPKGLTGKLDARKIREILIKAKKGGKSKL", "experiment": "qHTS profiling assay for firefly luciferase inhibitor/activator using purifed enzyme and Km concentrations of substrates (counterscreen for miR-21 project); further: nearly all actives have a fitted effect of over 55% in size", "conditions": "purified FLuc, luminescence inhibition; series mostly up to 57.5 µM", "summary_of_the_method": "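Biochemical qHTS of compounds, final roughly 60 µM downward over six points, against 10 nM purified firefly luciferase using Km concentrations of substrates (10 uM D-luciferin, 10 uM ATP) in Tris acetate pH 7.5 buffer; luminescence output.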", "values": [{"smiles": "CCOc1ccc(NC(=O)C2CCCN(C(=O)Nc3ccccc3)C2)cc1", "note": "(stereo not given)", "Potency": "inactive"}, {"smiles": "CN(c1ccc(O)cc1)c1nc(-c2cccnc2)cs1", "Potency": "4.78 µM (active)"}, {"smiles": "O=C(Cc1cccs1)N/N=C/c1ccc(OCc2ccccc2)cc1", "Potency": "inactive"}, {"smiles": "Cc1cccc(-n2cc(CN3CCN(C(=O)c4ncn[nH]4)CC3)c(-c3cccc(F)c3)n2)c1", "Potency": "13.5 µM (active)"}, {"smiles": "CNC(=O)C1CC(=O)N(c2ccc(OCC(=O)Nc3ccccc3C)cc2)C1", "note": "(stereo not given)", "Potency": "inactive"}, {"smiles": "COC(=O)c1ccc(/C=C2/C(=O)Oc3ccccc32)cc1", "Potency": "2.69 µM (active)"}, {"smiles": "COc1ccccc1C(=O)Nc1c(C(=O)Nc2ccc(C)cc2)oc2ccccc12", "Potency": "inactive"}, {"smiles": "Cc1ccc(S(=O)(=O)N2CCCCC2)cc1NC(=O)c1cccnc1", "Potency": "inactive"}, {"smiles": "CCOC(=O)N1CCN(S(=O)(=O)c2ccc3c(c2)C(C)C(=O)N3)CC1", "note": "(stereo not given)", "Potency": "inactive"}, {"smiles": "COc1ccc(-c2[nH]ncc2/C=N/NC(=O)c2cc(Br)ccc2O)c(OC)c1", "Potency": "inactive"}, {"smiles": "COC(=O)c1ccc(NC(=S)Nc2cccc(C)n2)cc1", "Potency": "inactive"}, {"smiles": "CNS(=O)(=O)c1ccc(NC(=O)Nc2ccc3c(c2)OCO3)cc1", "Potency": "6.01 µM (active)"}, {"smiles": "CC(=O)Nc1ccc(S(=O)(=O)Nc2cccc(NC(=O)C(C)(C)C)c2)cc1", "Potency": "inactive"}, {"smiles": "COc1ccc(Cn2c(=S)[nH]c3cc(C(=O)N4CCCCC4)ccc3c2=O)cc1", "Potency": "inactive"}, {"smiles": "NC(=O)NC(CC(=O)NNC(=O)c1ccccn1)c1ccc(Cl)cc1", "note": "(stereo not given)", "Potency": "inactive"}, {"smiles": "Cc1ccc(S(=O)(=O)N(Cc2nc(-c3ccc(Cl)cc3)no2)C2CCCCC2)cc1", "Potency": "inactive"}, {"smiles": "CCCCN(CCCNC(=O)c1cc(Nc2ccccc2OC)nc2ccccc12)c1ccccc1", "Potency": "inactive"}, {"smiles": "C[C@H](OC(=O)n1ccnc1)[C@@H]1O[C@@]2(C)CCC[C@@H]1O2", "Potency": "inactive"}, {"smiles": "Cc1ccc(S(=O)(=O)N(C)C)cc1NC(=O)c1ccccc1Br", "Potency": "inactive"}, {"smiles": "COc1cc(OC)c(C2C=C(C(=O)O)Nc3ncnn32)cc1OC", "note": "(stereo not given)", "Potency": "inactive"}, {"smiles": "O=C(NNS(=O)(=O)c1ccc([N+](=O)[O-])cc1)C1CCCCC1", "Potency": "inactive"}, {"smiles": "N=c1oc2ccccc2cc1C(=O)NCc1ccccc1", "Potency": "9.53 µM (active)"}, {"smiles": "CN1/C(=C\\C=C2\\N=C(c3ccc(F)cc3)OC2=O)C(C)(C)c2ccccc21", "Potency": "inactive"}, {"smiles": "O=C(Nc1ccccc1-c1ccccc1)c1cccs1", "Potency": "inactive"}, {"smiles": "COCCn1c(SCC(=O)c2cc(C)ccc2C)nc2cc(C(=O)NC3CCCC3)ccc2c1=O", "Potency": "inactive"}, {"smiles": "O=C(Nc1ccccc1N1CCCCC1)c1ccc2nccnc2c1", "Potency": "inactive"}, {"smiles": "CC(OC(=O)c1cc2ccccc2o1)C(=O)Nc1ccc(N2CCOCC2)cc1", "note": "(stereo not given)", "Potency": "inactive"}, {"smiles": "CC1CCC(C(C)C)C(=O)/C1=C\\c1ccc(NC(=O)CCC(=O)O)cc1", "note": "(stereo not given)", "Potency": "16.9 µM (active)"}, {"smiles": "NC(=O)c1cc(-c2cccnc2)nc2ccc(Br)cc12", "Potency": "inactive"}, {"smiles": "Cc1cc(=O)[nH]c(N/N=C/c2c(C)nn(-c3ccccc3Cl)c2Cl)n1", "Potency": "21.3 µM (active)"}, {"smiles": "O=C(CN1CCN(c2ccccn2)CC1)NC1CCCCC1", "Potency": "inactive"}, {"smiles": "CCCN(CCC)CCNC(=O)c1ccc2c(c1)NC(=O)C(CS(=O)(=O)Cc1cccc(Br)c1)N2", "note": "(stereo not given)", "Potency": "inactive"}, {"smiles": "O=C(Nc1cccc(-c2nc3ccccc3[nH]2)c1)c1ccc(C(=O)Nc2cccc(-c3nc4ccccc4[nH]3)c2)cc1", "Potency": "12 µM (active)"}, {"smiles": "COc1ccc(CCN2C(=O)N(c3cccc(OC)c3)C(=O)C2CC(=O)Nc2ccccc2)cc1", "note": "(stereo not given)", "Potency": "inactive"}, {"smiles": "O=C(CC(O)(C(F)(F)F)C(F)(F)F)Nc1ccc(Cl)c(Cl)c1", "Potency": "inactive"}, {"smiles": "COc1c(Cl)cc(Cl)cc1C(=O)Nc1cccc2cccnc12", "Potency": "inactive"}, {"smiles": "COc1ccc(C)cc1NC(=O)CCCN1C(=O)NC(C)(C)C1=O", "Potency": "inactive"}, {"smiles": "Cc1c(NC(=O)CSc2nnc(-c3cccnc3)n2N)c(=O)n(-c2ccccc2)n1C", "Potency": "inactive"}, {"smiles": "O=C(CSc1nc2ccccc2nc1Cc1ccccc1)N1CCCCC1", "Potency": "inactive"}, {"smiles": "CC(=O)Nc1ccc(NC(=O)CCCc2nc(-c3ccc(C(C)(C)C)cc3)no2)cc1", "Potency": "2.69 µM (active)"}, {"smiles": "COc1ccc(/C=C/CN2CCN(Cc3ccc(C)cc3)C(CCO)C2)cc1", "note": "(stereo not given)", "Potency": "inactive"}, {"smiles": "COc1ccc(C)cc1Nc1nc2ccccc2c2nnc(C)n12", "Potency": "inactive"}, {"smiles": "CC1CCCCN1S(=O)(=O)c1ccc(F)c(C(=O)Nc2ccccc2C(F)(F)F)c1", "note": "(stereo not given)", "Potency": "inactive"}, {"smiles": "CC(OC(=O)Cc1ccc(F)cc1)C(=O)N1CCc2ccccc21", "note": "(stereo not given)", "Potency": "inactive"}, {"smiles": "CCC(=O)c1ccc(OC(=O)/C=C/c2cc(OC)c(OC)c(OC)c2)cc1", "Potency": "inactive"}, {"smiles": "O=c1c2c(nc3cc(-c4cccc(Cl)c4)[nH]n13)CCCC2", "Potency": "0.478 µM (active)"}, {"smiles": "O=C(NCCc1ccc(C(F)(F)F)cc1)c1ccc2c(c1)OCO2", "Potency": "inactive"}, {"smiles": "O=C(Nc1ccccc1F)c1ccc2c(c1)OCO2", "Potency": "19 µM (active)"}, {"smiles": "COc1ccccc1N1CCN(C(=O)CSc2nnc(-c3ccoc3C)o2)CC1", "Potency": "inactive"}, {"smiles": "COc1ccc(Cn2cccc(NC(=O)Nc3ccc(C#N)cc3)c2=O)cc1", "Potency": "inactive"}, {"smiles": "Cc1cc(C)c(NC(=O)c2cc3sc(Cl)cc3n2C)c(C)c1", "Potency": "inactive"}, {"smiles": "CC(OC(=O)c1ccccc1NCCO)C(=O)Nc1ccnn1C(C)C", "note": "(stereo not given)", "Potency": "inactive"}, {"smiles": "CCOc1ccc(C(=O)Nc2ccc3nc4c(c(Nc5ccccc5OC)c3c2)CCCC4)cc1", "Potency": "inactive"}, {"smiles": "O=C(Nc1ccccc1)c1ccc2c(c1)OCCCO2", "Potency": "1.2 µM (active)"}, {"smiles": "Cc1ccc(Nc2nc(CSc3nnc(-c4ccncc4)n3-c3ccccc3C)cs2)cc1", "Potency": "21.3 µM (active)"}, {"smiles": "C/C(N)=C(/C#N)C(=O)COC(=O)c1cc(-c2ccc(C)cc2)nc2ccccc12", "Potency": "9.53 µM (active)"}, {"smiles": "Cc1ccccc1Nc1nc(-c2cccnc2)cs1", "Potency": "6.01 µM (active)"}, {"smiles": "COc1ccc(C2=NC3(CCCCC3)N(CC(=O)Nc3ccc(C(C)C)cc3)C2=O)cc1", "Potency": "inactive"}, {"smiles": "COc1ccc(CCNC(=O)COC(=O)C2CC2C)cc1", "note": "(stereo not given)", "Potency": "inactive"}, {"smiles": "COC(=O)c1cc(NC(=O)CCS(=O)(=O)c2cc(Br)cc3c2N(C(=O)C2CC2)CC3)cc(C(=O)OC)c1", "Potency": "inactive"}, {"smiles": "CC(=O)CCC(=O)c1ccc2ccccc2c1", "Potency": "26.9 µM (active)"}, {"smiles": "O=C(Nc1ccccc1)N1CCN(C2c3ccccc3-c3ccccc32)CC1", "Potency": "inactive"}, {"smiles": "COc1ccc(N(C)C(=O)C2CCN(S(=O)(=O)c3cc(Br)cc4c3N(C(C)=O)CC4)CC2)cc1", "Potency": "inactive"}, {"smiles": "COC(=O)c1sc2ncccc2c1-n1c(C)ccc1C", "Potency": "inactive"}, {"smiles": "COC(=O)c1ccccc1NC(=O)Cn1c(=O)n(-c2cccc(C(F)(F)F)c2)c(=O)c2c(C)c(C)sc21", "Potency": "inactive"}, {"smiles": "C=CCn1cc(Cl)cc(C(=O)Nc2ccccc2)c1=O", "Potency": "16.9 µM (active)"}, {"smiles": "COc1cccc(C(=O)Nc2cccnc2)c1OC", "Potency": "inactive"}, {"smiles": "COc1ccc(CNC(=O)CNC(=O)c2sc3ccccc3c2Cl)cc1OC", "Potency": "inactive"}, {"smiles": "CCOc1ccc(C(=O)Nc2nccs2)cc1[N+](=O)[O-]", "Potency": "inactive"}, {"smiles": "O=C1c2cccnc2C(Nc2ccc(S(=O)(=O)N3CCCCCC3)cc2)N1Cc1ccccc1", "note": "(stereo not given)", "Potency": "inactive"}]}]}
